This note sets out measurements from PubChem BioAssay (NCATS).

Assay [1] deals with Calcium and integrin-binding protein 1 (Homo sapiens) (UniProt Q99828). In words: Primary qHTS for Identification of Calcium Integrin Binding Protein 1 (CIB1) Competitor (AID 1508620).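 Note: GST tagged CIB1 binding a fluorescein labelled alphaIIb integrin peptide tracer; top concentration of the series differs between compounds.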 In a few lines: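 CIB1-GST (1 uM final) and compound incubated 15 min at room temperature before adding FITC-alphaIIb peptide tracer (100 nM final). Competition for binding read by fluorescence polarization (ex 480, em 540) after another 15 min at room temperature.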

Assay [2] in a line: Primary qHTS for small molecule stabilizers of the endoplasmic reticulum resident proteome: Secreted ER Calcium Modulated Protein (SERCaMP) assay (AID 1508630). The method, boiled down: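 GLuc-SERCaMP-expressing SH-SY5Y cells, pretreated 16 h with compound, are challenged with thapsigargin to empty ER calcium stores; after 4 h, coelenterazine is added directly to the medium and luminescence is imaged.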
A general note: qHTS replaces the single test concentration by a dilution series.

Records with an inconclusive call do not appear. A call without a number means that no potency is given here. The source made the active and inactive calls. Calls come from the whole dose curve; as a rule, active = well fitted curve in the direction sought with a large enough effect; inconclusive = small, poorly fitted or top-dose-only effect, or another doubt; inactive = no such curve, though single readings can be large; an effect the other way counts as inactive or inconclusive.

Sequence of Calcium and integrin-binding protein 1 (Homo sapiens) (Q99828 whole entry, looked up): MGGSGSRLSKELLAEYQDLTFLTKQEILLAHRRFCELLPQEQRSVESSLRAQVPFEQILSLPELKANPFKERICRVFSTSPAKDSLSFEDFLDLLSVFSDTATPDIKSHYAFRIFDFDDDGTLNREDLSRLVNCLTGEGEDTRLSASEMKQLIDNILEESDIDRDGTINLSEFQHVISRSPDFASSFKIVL

As for `CNc1nc(-c2ccc3c(N)n[nH]c3c2)cc(N2C[C@@H](C(=O)NC3CCCCC3)CC[C@@H]2C)n1`, the Potency result in assay [1] and in assay [2] was “inactive” throughout.

On to `C[C@@H](NC(=O)c1ncnc(N)c1Cl)c1ncc(C(=O)Nc2cc(C(F)(F)F)c(Cl)cn2)s1`, for which the Potency result in assay [1] and in assay [2] was “inactive” each time.

In the case of `COc1cc2nccc(Oc3ccc(NC(=O)Nc4ccc(F)cc4F)c(F)c3)c2cc1OC`, the Potency result in assay [1] and in assay [2] was “inactive” in each case.

As for `CNC(=O)[C@H](Cc1ccccc1)NC(=O)[C@H](CC(C)C)[C@H](CSc1cccs1)C(=O)NO`, the Potency entry in assay [1] and in assay [2] was “inactive” in each case.

On to `COc1cc2nc(-c3cc(F)ccc3O)nc(N[C@@H]3CNC[C@@H]3C(C)(C)O)c2cc1OC`, for which the Potency result in assay [1] and in assay [2] was “inactive” each time.

Regarding `CC(=O)NCCC(=O)N[C@@H](CCC(N)=O)C(=O)N[C@@H](CO)C(=O)N[C@@H](CCC(N)=O)C(=O)N[C@@H](CCC(N)=O)C(=O)N[C@H](C(=O)N[C@@H](Cc1ccccc1)C(=O)N[C@]1(C)CCCCCCC=CCCC[C@@](C)(C(=O)N[C@@H](CCC(N)=O)C(=O)N[C@@H](CC(N)=O)C(N)=O)NC(=O)[C@H](CC(C)C)NC(=O)[C@H](CC(C)C)NC(=O)[C@@H](CCCNC(=N)N)NC(=O)[C@H](Cc2c[nH]c3ccccc23)NC(=O)[C@H](CC(C)C)NC(=O)[C@H](CC(N)=O)NC1=O)[C@H](C)O`, the Potency entry in assay [1] and in assay [2] was “inactive” in each case.

Regarding `Cn1c(=O)c(-c2c(Cl)cccc2Cl)cc2cnc(Nc3cccc(C(=O)O)c3)nc21`, the Potency entry in assay [1] and in assay [2] was “inactive” throughout.

With `CC(C)[C@H](O)C(=O)N[C@@H](C)C(=O)N[C@@H]1C(=O)N(C)CCc2ccccc21`, the Potency entry in assay [1] and in assay [2] was “inactive” throughout.

As to `NC(=O)c1ccc(N(C(N)=O)c2c(F)cccc2F)nc1-c1ccc(F)cc1F`, the Potency result in assay [1] and in assay [2] was “inactive” in each case.

On to `CCNC(=O)[C@H]1O[C@@H](n2cnc3c(N)nc(NCCc4ccc(CCC(=O)O)cc4)nc32)[C@H](O)[C@H]1O`, for which the Potency result in assay [1] and in assay [2] was “inactive” throughout.

Consider `CN1c2ccccc2C(=O)N2CCc3c([nH]c4ccccc34)C21` (stereo not drawn), for which the Potency result in assay [1] and in assay [2] was “inactive” throughout.

With `CC[C@H](C)C(=O)O[C@H]1C[C@H](O)C=C2C=C[C@H](C)[C@H](CC[C@@H](O)C[C@@H](O)CC(=O)O)[C@H]21`, the Potency entry in assay [1] and in assay [2] was “inactive” each time.

Regarding `Cc1[nH]c(C=C2C(=O)Nc3ccc(S(=O)(=O)N(C)c4cccc(Cl)c4)cc32)c(C)c1C(=O)N1CCN(C)CC1`, the Potency entry in assay [1] and in assay [2] was “inactive” throughout.

Take `COC1CCC(C(=O)c2ccc3nc4c(cc3c2)CCCO4)CC1` (stereo not drawn): the Potency entry in assay [1] and in assay [2] was “inactive” in each case.

Take `Cn1cnc(-c2cc3nccc(Oc4ccc(NC(=S)NC(=O)Cc5ccccc5)cc4F)c3s2)c1`: the Potency result in assay [1] and in assay [2] was “inactive” throughout.

For `CC1(C)[C@H]2CC[C@]3(C)[C@@H](C(=O)C=C4[C@@H]5C[C@@](C)(C(=O)O)CC[C@]5(C)CC[C@]43C)[C@@]2(C)CC[C@@H]1O`, the Potency result in assay [1] and in assay [2] was “inactive” each time.

Consider `N#CC(c1ccc(Cl)cc1)c1c(Cl)cc(-n2ncc(=O)[nH]c2=O)cc1Cl` (stereo not drawn), for which the Potency entry in assay [1] and in assay [2] was “inactive” in each case.

For the compound `O=C(O)Cc1cccc(OCCCN(Cc2cccc(C(F)(F)F)c2Cl)CC(c2ccccc2)c2ccccc2)c1`, the Potency result in assay [1] and in assay [2] was “inactive” each time.

As to `CCNC(=O)c1noc(-c2cc(C(C)C)c(O)cc2O)c1-c1ccc(CN2CCOCC2)cc1`, the Potency entry in assay [1] and in assay [2] was “inactive” throughout.

Consider `COc1ccc(-c2cc3nccn3c(Nc3ncccc3C(N)=O)n2)cc1OC`, for which the Potency entry in assay [1] and in assay [2] was “inactive” throughout.

Take `CNc1nc(Nc2ccc(C(=O)N3CCOCC3)cc2OC)ncc1Cl`: the Potency result in assay [1] and in assay [2] was “inactive” throughout.

With `Cc1csc(-c2nnc(Nc3ccc(Oc4ncccc4-c4ccnc(N)n4)cc3)c3ccccc23)c1`, the Potency result in assay [1] and in assay [2] was “inactive” each time.

With `COc1ccc2ccc(=O)oc2c1CC=C(C)C`, the Potency result in assay [1] and in assay [2] was “inactive” each time.

As for `CO[C@H]1/C=C\O[C@@]2(C)Oc3c(C)c(O)c4c(O)c(c(C=NN5CCN(C6CCCC6)CC5)c(O)c4c3C2=O)NC(=O)C(C)=CC=C[C@H](C)[C@H](O)[C@@H](C)[C@@H](O)[C@@H](C)[C@H](OC(C)=O)[C@H]1C`, the Potency result in assay [1] and in assay [2] was “inactive” throughout.

For the compound `O=C(CO)N1CCC(c2[nH]nc(-c3ccc(Cl)cc3)c2-c2ccncn2)CC1`, the Potency entry in assay [1] and in assay [2] was “inactive” each time.

`Cc1ccc2c(c1)C(=O)[C@]1(O)CCN(c3ccccc3)C1=N2`: the Potency entry in assay [1] and in assay [2] was “inactive” throughout.

As for `CC(=O)OCC(=O)[C@@]1(O)CC[C@H]2[C@@H]3CCC4=CC(=O)C=C[C@]4(C)[C@@H]3[C@@H](O)C[C@@]21C`, the Potency result in assay [1] and in assay [2] was “inactive” throughout.

`NS(=O)(=O)c1ccc(Nc2nc(OCC3CCCCC3)c3[nH]cnc3n2)cc1`: the Potency entry in assay [1] and in assay [2] was “inactive” in each case.

As to `CC(C)(O)CC(=O)NCCn1ccc2ncnc(Nc3ccc(Oc4cccc(C(F)(F)F)c4)c(Cl)c3)c21`, the Potency result in assay [1] and in assay [2] was “inactive” in each case.
